Experimental data taken from PubChem BioAssay (EPA / NIEHS).
Values joined by “and” are separate entries in the source; they are usually repeats but may differ in a detail not shown here. Identical values can stand only once. Active and inactive are the calls of the source. The calls were made as follows: active = hit-call score of the fitted dose curve at least 0.9, where 1 is the maximum; inconclusive = response in the unintended direction; inactive = score below 0.9.

The compounds below were run against Estrogen receptor beta (Homo sapiens) (UniProt Q92731) (assay: OT_ER_ERbERb_1440: Odyssey Thera (OT) 24-hour HEK293T Protein-Complementation Assay for Estrogen Receptor-beta/-beta Homodimer (AID 2283380);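 also: scored as signal increase over DMSO baseline for both agonists and antagonists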).
Protocol: OT_ER_ERbERb_1440 is a cell-based assay that uses HEK293T, a human kidney cell line, with measurements taken at 24 hours after chemical dosing in a 384-well plate.OT_ER_ERbERb_1440 is one of one assay component(s) measured or calculated from the OT_ER_ERbERb_1440 assay. It is designed to make measurements of protein fragment complementation, a form of binding reporter, as detected with fluorescence intensity signals by Protein-fragment Complementation technology.Data from the assay component OT_ER_ERbERb_1440 was analyzed into 1 assay endpoint. This assay endpoint, OT_ER_ERbERb_1440, was analyzed in the positive analysis fitting direction relative to DMSO as the negative control and baseline of activity. Using a type of binding reporter, measures of receptor for gain-of-signal activity can be used to understand the binding at the pathway-level as they relate to the gene ESR2. Furthermore, this assay endpoint can be referred to as a primary readout, because the performed assay has only produced 1 assay endpoint. To generalize the intended target to other relatable targets, this assay endpoint is annotated to the nuclear receptor intended target family, where the subfamily is steroidal.
Protein-fragment complementation assay, or PCA, is a method for the identification and quantification of protein-protein interactions. In the PCA, the proteins of interest ("bait" and "prey") are each covalently linked to fragments of a third protein (e.g. DHFR, which acts as a "reporter"). Interaction between the bait and the prey proteins brings the fragments of the reporter protein in close proximity to allow them to form a functional reporter protein whose activity can be measured. The OT ER beta / ER beta assay is a homodimer PCA of the ligand binding domain (LBD; amino acids 310-547) of human ER beta stably expressed in HEK293T cells. […] Cells are fixed in 4 percent formaldehyde and stained with Draq5 (BioStatus) to identify cells prior to signal detection. Fluorescent signal in the basal state of the assay is very low and is primarily punctuate and cytoplasmic. Modulation of this assay is quantified as an increase in mean fluorescence intensity in the nucleus (for agonists) or in the nucleus and cytoplasm (antagonists) relative to vehicle controls, and can be quantified on a high content imaging device or a laser scanning cytometer. The latter instrument is favored for this assay because of the rapid mode of data acquisition, the ability to acquire data from the entire cell population in a well (as opposed to a fraction of the well on the high content devices) and the larger dynamic range typically achieved with this instrument. To assess sensitivity of the ER beta/ER beta LBD assay to ligand, cells were treated with the ER agonist 17- beta-estradiol (E2) in 10-point concentration- response format for 24 hours and monitored response on a laser scanning plate cytometer (Acumen eX3; TTP Lab Tech).

Chain of Estrogen receptor beta (Homo sapiens) (Q92731 whole entry, looked up, the tested form may be a part): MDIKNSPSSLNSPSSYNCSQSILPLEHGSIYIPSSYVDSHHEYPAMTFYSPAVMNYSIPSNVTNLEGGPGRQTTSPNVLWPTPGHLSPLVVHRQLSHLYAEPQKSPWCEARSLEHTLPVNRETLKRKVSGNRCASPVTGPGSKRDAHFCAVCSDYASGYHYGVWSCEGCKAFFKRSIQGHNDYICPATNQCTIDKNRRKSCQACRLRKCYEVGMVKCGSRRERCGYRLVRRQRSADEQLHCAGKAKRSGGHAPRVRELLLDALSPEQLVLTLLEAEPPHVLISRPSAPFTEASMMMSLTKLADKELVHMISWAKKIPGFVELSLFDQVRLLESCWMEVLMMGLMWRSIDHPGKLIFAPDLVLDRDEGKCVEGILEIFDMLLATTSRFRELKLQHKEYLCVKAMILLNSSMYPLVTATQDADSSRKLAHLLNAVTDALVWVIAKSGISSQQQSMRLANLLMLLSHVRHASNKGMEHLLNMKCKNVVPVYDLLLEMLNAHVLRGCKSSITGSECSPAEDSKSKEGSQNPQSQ

Compound | outcome | AC50
CC(C)(C)c1ccccc1 | inactive | 
C/C=C/c1ccc(OC)cc1 | inactive | 
CN(C)CCCN1c2ccccc2Sc2ccc(Cl)cc21 | inactive | 
CC(C)c1cccc(C(C)C)c1NC(=O)NS(=O)(=O)c1cc(C(C)(C)O)co1 | inactive | 
C#CC(O)C(CC)CCCC (stereo not given) | inactive | 
C=CCCCCCCCCCCCC | inactive | 
CCCCCCCCCCCCCCOS(=O)(=O)O | inactive | 
O=C(O)c1cccnc1 | inactive | 
CC(=O)[C@@]1(O)CC[C@H]2[C@@H]3CCC4=CC(=O)CC[C@]4(C)[C@H]3CC[C@@]21C | inactive | 
CCCCCCCC(=O)OC | inactive | 
O=C(O)CC(O)(CC(=O)O)C(=O)O | inactive | 
O=C1CCCCC1 | inactive | 
OCC(CO)n1cnc(-c2ccc(F)cc2)c1-c1ccnc(Oc2ccccc2)n1 | inactive | 
CC(C)NCC(O)c1ccc(O)c(O)c1 (stereo not given) | inactive | 
CC(=O)O[C@]1(C(C)=O)CC[C@H]2[C@@H]3C=C(Cl)C4=CC(=O)[C@@H]5C[C@@H]5[C@]4(C)[C@H]3CC[C@@]21C | inactive | 
Oc1ccc(O)cc1 |  | 26.4 µM (active)
CCCCCCCCCC[N+](C)(C)[O-] | inactive | 
Nc1nc(=S)c2[nH]cnc2[nH]1 | inactive | 
NC(=Nc1ccccc1)Nc1ccccc1 | inactive | 
CO[C@@H]1COCC[C@@H]1N[C@@H]1CC[C@@](C(=O)N2CCc3ncc(C(F)(F)F)cc3C2)(C(C)C)C1 | inactive | 

Compound | outcome | AC50
CCCCC(CC)COP(=O)(OCC(CC)CCCC)OCC(CC)CCCC (stereo not given) | inactive | 
CCc1nc(N)nc(N)c1-c1ccc(Cl)cc1 | inactive | 
Cc1cn([C@H]2C=C[C@@H](CO)O2)c(=O)[nH]c1=O | inactive | 
O=C(NS(=O)(=O)/C=C/c1cccs1)c1ccc(F)cc1Br | inactive | 
C=CCc1ccc(OC)c(OC)c1 | inactive | 
CCN(CC)CCOc1ccc(C(=C(Cl)c2ccccc2)c2ccccc2)cc1 |  | 60.4 nM (active) and 53.3 nM (active) and 30.6 nM (active)
Cc1ccc(C(C)(C)C)c(O)c1 | inactive | 
Oc1ccccc1O |  | 31 µM (active)
CS(=O)(=O)c1ccc([C@@H](C[C@H]2CCC(=O)C2)C(=O)Nc2cnccn2)cc1Cl | inactive | 
NCCOCCOCCN | inactive | 
O=Cc1ccccc1C=O | inactive | 
CC(COCC(C)OC(=O)c1ccccc1)OC(=O)c1ccccc1 (stereo not given) | inactive | 
NC1CCCCC1 | inactive | 
O=C1O[C@H]([C@H](O)CO)C(O)=C1O | inactive | 
Cc1cc(Cc2ccc(N)c(C)c2)ccc1N |  | 64.1 µM (active)
N[C@@H](Cc1c[nH]c2ccccc12)C(=O)O | inactive | 
CCCCCCC(CCCCCCCCCCC(=O)OCC(COC(C)=O)OC(C)=O)OC(C)=O (stereo not given) | inactive | 
O=C(Oc1ccccc1)c1cccc(C(=O)Oc2ccccc2)c1 | inactive | 
S=c1[nH]c2ccccc2s1 | inactive | 
CN(C)CCCN(C)CCCN(C)C | inactive | 
